Assay results from PubChem BioAssay (Tox21).
Inconclusive results are not listed. Calls of active or inactive are those of the source. Unless noted, calls come from the whole dose curve.

Columns and labels:
[1] = molecular target: Peroxisome proliferator-activated receptor delta (Homo sapiens) (UniProt Q03181); assay: qHTS assay to identify small molecule agonists of the peroxisome proliferator-activated receptor delta (PPARd) signaling pathway (AID 743212);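 note: HEK293H cells with PPARd UAS beta-lactamase reporter GeneBLAzer system; % is set by controls: 0 for no effect and ±100 for the full control effect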
Method in brief: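 Beta-lactamase reporter read by fluorescence (LiveBLAzer B/G FRET, 2 h, room temperature). Test agents, in DMSO, incubated at 37 C with PPARd-bla HEK293H cells.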

[2] = qHTS assay to identify small molecule antagonists of the peroxisome proliferator-activated receptor delta (PPARd) signaling pathway - cell viability counter screen (AID 743213; active = well fitted curve in the direction sought with a large enough effect in the repeat runs; an effect the other way counts as inactive or inconclusive; note: % is set by controls: 0 for no effect and ±100 for the full control effect; nearly all actives have a fitted effect of over 50% in size)
Method in brief: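 HEK293H cells with the PPARd UAS-bla reporter, co-treated 17 h at 37 C with compounds and L165041 (300 nM final), were lysed with CellTiter-Glo. Luminescence indicated viable cell content.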

[3] = molecular target: Peroxisome proliferator-activated receptor delta (Homo sapiens) (UniProt Q03181); assay: qHTS assay to identify small molecule antagonists of the peroxisome proliferator-activated receptor delta (PPARd) signaling pathway (AID 743215; active = well fitted inhibition curve with a large enough effect in the signal ratio in the repeat runs, not every such curve was filed as active; the % refers to the signal ratio;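 note: cells stimulated with agonist L165041 at 300 nM final during compound exposure; series mostly up to about 62 µM; % is set by controls: 0 for no effect and ±100 for the full control effect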)
Method in brief: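 Fluorescence from cleaved LiveBLAzer B/G FRET substrate (2 h, room temperature) reports PPARd-driven beta-lactamase in HEK293H UAS-bla cells. Cells had been treated 17 h at 37 C with compound plus 300 nM final L165041.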

[4] = molecular target: Bile acid receptor (Homo sapiens) (UniProt Q96RI1); assay: qHTS assay to identify small molecule antagonists of the farnesoid-X-receptor (FXR) signaling pathway (AID 743217; active = well fitted inhibition curve with a large enough effect in the signal ratio in the repeat runs, not every such curve was filed as active; the % refers to the signal ratio; note: % is set by controls: 0 for no effect and ±100 for the full control effect)
Method in brief: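 FRET fluorescence after 2 h room-temperature LiveBLAzer loading gives the readout. Prior step: FXR-bla HEK 293T cells, seeded and incubated 5 h, received test compounds plus 50 uM final CDCA for 16 h at 37 °C.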

[5] = qHTS assay to identify small molecule agonists of the farnesoid-X-receptor (FXR) signaling pathway - cell viability counter screen (AID 743218; active = well fitted curve in the direction sought with a large enough effect in the repeat runs; an effect the other way counts as inactive or inconclusive; note: % is set by controls: 0 for no effect and ±100 for the full control effect; nearly all actives have a fitted effect of over 45% in size)
Method in brief: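 Readout: CellTiter-Glo luminescence, 30 min RT, multiplexed after the FXR-bla FRET reading. HEK 293T FXR-UAS-bla cells received compound 5 h post-plating and were incubated 16 h at 37 C.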

[6] = molecular target: Bile acid receptor (Homo sapiens) (UniProt Q96RI1); assay: qHTS assay to identify small molecule agonists of the farnesoid-X-receptor (FXR) signaling pathway (AID 743220; active = well fitted activation curve with a large enough effect in the signal ratio in the repeat runs, not every such curve was filed as active; the % refers to the signal ratio; note: % is set by controls: 0 for no effect and ±100 for the full control effect)
Method in brief: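 FXR-UAS-bla HEK 293T cells carrying a UAS-driven beta-lactamase reporter were plated for 5 h at 37C/5% CO2, then exposed to DMSO-dissolved Tox21 10K compounds for 16 h at 37C. A LiveBLAzer B/G FRET substrate was loaded for 2 h at room temperature before fluorescence reading.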

[7] = molecular target: Vitamin D3 receptor (Homo sapiens) (UniProt P11473); assay: qHTS assay to identify small molecule agonists of the vitamin D receptor (VDR) signaling pathway (AID 743222); note: % is set by controls: 0 for no effect and ±100 for the full control effect
Method in brief: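 Following 4 h attachment at 37C, VDR-bla cells (2,000 per well) received DMSO-dissolved compounds or controls. After 16 h incubation, LiveBLAzer B/G FRET substrate was added and fluorescence read 2 h later at room temperature.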

[8] = molecular target: Vitamin D3 receptor (Homo sapiens) (UniProt P11473); assay: qHTS assay to identify small molecule antagonists of the vitamin D receptor (VDR) signaling pathway (AID 743223; active = well fitted inhibition curve with a large enough effect in the signal ratio in the repeat runs, not every such curve was filed as active; the % refers to the signal ratio; note: % is set by controls: 0 for no effect and ±100 for the full control effect)
Method in brief: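 Antagonist mode: compound added to VDR-bla cells alongside agonist 1alpha,25-dihydroxyvitamin D3 (3 nM final), incubation 16 h at 37C. Read-out is LiveBLAzer FRET fluorescence, 2 h at room temperature.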

[9] = qHTS assay to identify small molecule agonists of the vitamin D receptor (VDR) signaling pathway - cell viability counter screen (AID 743224; active = well fitted curve in the direction sought with a large enough effect in the repeat runs; an effect the other way counts as inactive or inconclusive; note: series mostly up to about 63 µM; % is set by controls: 0 for no effect and ±100 for the full control effect; nearly all actives have a fitted effect of over 50% in size)
Method in brief: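 In parallel with the bla FRET readout, cytotoxicity toward VDR-bla cells after 16 h compound exposure was assessed by CellTiter-Glo, with luminescence recorded after a 30 min room-temperature incubation.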

[10] = qHTS assay to identify small molecule agonists of the NFkB signaling pathway (AID 1159509; active = well fitted curve in the direction sought with a large enough effect in the signal ratio in the repeat runs, not every such curve was filed as active; the % refers to the signal ratio)
Method in brief: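 Readout: FRET fluorescence, 405 nm excitation, 460/530 nm emission; beta-lactamase expression disrupts FRET. Cells: ME-180 stably carrying NF-kB-driven bla reporter. Compound exposure 5 hr, 37 C, 5% CO2.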

[11] = qHTS assay to identify small molecule agonists of the NFkB signaling pathway - cell viability counter screen (AID 1159515); note: series mostly up to about 61 µM; % is set by controls: 0 for no effect and ±100 for the full control effect; nearly all actives have a fitted effect of over 55% in size
Method in brief: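 Plate 2,000 NFkB-bla ME-180 cells/well; incubate overnight. Add compounds, 5 hr at 37 C. Add FRET substrate, 1.5 hr RT. Add CellTiter-Glo, 30 min RT; read luminescence.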

[12] = qHTS assay to identify small molecule agonists of the endoplasmic reticulum stress response signaling pathway (AID 1159516; active = well fitted activation curve with a large enough effect in the signal ratio in the repeat runs, not every such curve was filed as active; the % refers to the signal ratio; note: % is set by controls: 0 for no effect and ±100 for the full control effect)
Method in brief: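 Beta-lactamase expression from the ER stress response element in HeLa reporter cells is quantified with the LiveBLAzer B/G FRET substrate, read at 405 nm excitation after 2 hr at room temperature, following 5 hr compound treatment at 37 C.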

[13] = qHTS assay to identify small molecule agonists of the endoplasmic reticulum stress response signaling pathway - cell viability counter screen (AID 1159517); note: series mostly up to about 61 µM; % is set by controls: 0 for no effect and ±100 for the full control effect; nearly all actives have a fitted effect of over 50% in size
Method in brief: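 Cytotoxicity of test compounds toward ESRE-bla HeLa cells was assessed after 5 hr exposure. The luminescent CellTiter-Glo signal was measured 30 min after reagent addition.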

[14] = qHTS assay to identify small molecule antagonists of the retinoid-related orphan receptor gamma (ROR-gamma) signaling pathway - cell viability counter screen (AID 1159520; active = well fitted curve in the direction sought with a large enough effect in the repeat runs; an effect the other way counts as inactive or inconclusive; note: % is set by controls: 0 for no effect and ±100 for the full control effect; nearly all actives have a fitted effect of over 50% in size)
Method in brief: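 Tet-on ROR gamma CHO cells (1,000/well) were plated 4 hr, given compounds in DMSO for 2 hr at 37 C, then induced with 1 uM final doxycycline for 16 hr. Viability was read as ATP by CellTiter-Glo luminescence after 30 min.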

[15] = molecular target: Nuclear receptor ROR-gamma (Homo sapiens) (UniProt P51449); assay: qHTS assay to identify small molecule antagonists of the retinoid-related orphan receptor gamma (ROR-gamma) signaling pathway (AID 1159521; active = well fitted curve in the direction sought with a large enough effect in the repeat runs; an effect the other way counts as inactive or inconclusive)
Method in brief: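 Antagonist read-out: drop in luminescence (ONE-Glo) from an RORE-LUC reporter in CHO cells with doxycycline-inducible ROR-gamma; 2 hr compound pretreatment, 1 uM doxycycline, 16 hr incubation at 37 C.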

[16] = qHTS assay to identify small molecule agonists of the AP-1 signaling pathway - cell viability counter screen (AID 1159525); note: nearly all actives have a fitted effect of over 55% in size
Method in brief: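 Each titration point was normalised to DMSO and tetra n-octyl ammonium bromide controls. The read was Cell Titer Glo luminescence after 30 min at RT, following 5 h compound exposure of ME-180 AP-1-bla cells at 37 °C.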

[17] = qHTS assay to identify small molecule agonists of the AP-1 signaling pathway (AID 1159526); note: % is set by controls: 0 for no effect and ±100 for the full control effect
[18] = molecular target: Retinoic acid receptor RXR-alpha (Homo sapiens) (UniProt P19793); assay: qHTS assay to identify small molecule agonists of the RXR signaling pathway (AID 1159527); note: % is set by controls: 0 for no effect and ±100 for the full control effect; nearly all actives have a fitted effect of over 35% in size
Method in brief: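 Agonist-mode beta-lactamase reporter assay: HEK 293T RXR-alpha-UAS-bla cells treated 16 hr at 37 C with compounds, 9-cis retinoic acid as positive control. LiveBLAzer FRET substrate, 405 nm excitation, 460/530 nm emission.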

[19] = qHTS assay to identify small molecule antagonists of the farnesoid-X-receptor (FXR) signaling pathway - cell viability counter screen (AID 743221; active = well fitted cell-killing curve with a large enough effect in the repeat runs, not every such curve was filed as active)
Method in brief: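 Cytotoxicity counter screen run in the FXR-bla reporter wells: HEK 293T cells exposed to compound with 50 uM (final) chenodeoxycholic acid for 16 h, 37 C, then viability measured by CellTiter-Glo luminescence after 30 min, room temperature.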

[20] = qHTS assay to identify small molecule antagonists of the vitamin D receptor (VDR) signaling pathway - cell viability counter screen (AID 743225; active = well fitted curve in the direction sought with a large enough effect in the repeat runs; an effect the other way counts as inactive or inconclusive)
Method in brief: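 Cytotoxicity counter screen read by CellTiter-Glo luminescence (30 min, room temperature) in the same wells as the VDR-bla antagonist readout. HEK 293T VDR-UAS-bla cells had 16 h at 37C with compound and 3 nM (final) 1-alpha,25-dihydroxyvitamin D3, then 2 h with FRET substrate.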

Chain of Vitamin D3 receptor (Homo sapiens) (P11473 whole entry, looked up): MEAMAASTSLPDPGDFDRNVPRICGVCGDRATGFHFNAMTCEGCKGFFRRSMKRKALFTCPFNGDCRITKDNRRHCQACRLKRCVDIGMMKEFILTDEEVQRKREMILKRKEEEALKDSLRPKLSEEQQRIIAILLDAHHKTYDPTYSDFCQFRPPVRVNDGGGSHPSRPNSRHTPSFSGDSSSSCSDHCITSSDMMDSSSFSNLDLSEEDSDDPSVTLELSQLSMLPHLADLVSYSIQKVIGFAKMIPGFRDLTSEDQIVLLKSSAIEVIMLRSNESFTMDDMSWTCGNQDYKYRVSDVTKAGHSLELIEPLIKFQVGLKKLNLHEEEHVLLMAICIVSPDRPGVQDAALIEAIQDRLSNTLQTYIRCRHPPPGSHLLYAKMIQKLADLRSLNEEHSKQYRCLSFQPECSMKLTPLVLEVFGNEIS
Chain of Bile acid receptor (Homo sapiens) (Q96RI1 whole entry, looked up): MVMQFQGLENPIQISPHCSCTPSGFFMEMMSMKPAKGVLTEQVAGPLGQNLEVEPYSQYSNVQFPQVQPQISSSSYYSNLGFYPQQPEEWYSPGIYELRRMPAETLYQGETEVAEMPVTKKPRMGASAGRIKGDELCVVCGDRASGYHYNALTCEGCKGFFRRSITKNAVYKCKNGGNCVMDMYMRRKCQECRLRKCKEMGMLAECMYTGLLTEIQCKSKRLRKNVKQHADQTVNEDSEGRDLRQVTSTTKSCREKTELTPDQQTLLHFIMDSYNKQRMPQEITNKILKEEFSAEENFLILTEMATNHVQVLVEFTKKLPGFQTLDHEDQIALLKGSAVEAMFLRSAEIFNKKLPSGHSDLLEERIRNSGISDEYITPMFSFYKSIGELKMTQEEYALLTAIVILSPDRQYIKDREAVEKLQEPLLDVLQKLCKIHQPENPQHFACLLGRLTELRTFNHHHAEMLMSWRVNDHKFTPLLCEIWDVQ
Chain of Peroxisome proliferator-activated receptor delta (Homo sapiens) (Q03181 whole entry, looked up): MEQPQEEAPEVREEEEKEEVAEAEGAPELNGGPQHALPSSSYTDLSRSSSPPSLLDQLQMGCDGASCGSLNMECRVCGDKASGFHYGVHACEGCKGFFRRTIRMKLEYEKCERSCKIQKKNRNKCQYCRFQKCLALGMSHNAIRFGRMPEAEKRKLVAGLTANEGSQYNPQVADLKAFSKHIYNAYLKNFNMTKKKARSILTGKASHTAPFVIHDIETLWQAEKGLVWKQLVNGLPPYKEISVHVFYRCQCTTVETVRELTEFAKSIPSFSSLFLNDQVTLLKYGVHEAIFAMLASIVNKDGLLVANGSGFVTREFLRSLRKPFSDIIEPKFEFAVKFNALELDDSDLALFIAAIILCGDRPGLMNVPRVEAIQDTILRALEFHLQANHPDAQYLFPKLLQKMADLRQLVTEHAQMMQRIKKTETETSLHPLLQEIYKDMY
Chain of Retinoic acid receptor RXR-alpha (Homo sapiens) (P19793 whole entry, looked up): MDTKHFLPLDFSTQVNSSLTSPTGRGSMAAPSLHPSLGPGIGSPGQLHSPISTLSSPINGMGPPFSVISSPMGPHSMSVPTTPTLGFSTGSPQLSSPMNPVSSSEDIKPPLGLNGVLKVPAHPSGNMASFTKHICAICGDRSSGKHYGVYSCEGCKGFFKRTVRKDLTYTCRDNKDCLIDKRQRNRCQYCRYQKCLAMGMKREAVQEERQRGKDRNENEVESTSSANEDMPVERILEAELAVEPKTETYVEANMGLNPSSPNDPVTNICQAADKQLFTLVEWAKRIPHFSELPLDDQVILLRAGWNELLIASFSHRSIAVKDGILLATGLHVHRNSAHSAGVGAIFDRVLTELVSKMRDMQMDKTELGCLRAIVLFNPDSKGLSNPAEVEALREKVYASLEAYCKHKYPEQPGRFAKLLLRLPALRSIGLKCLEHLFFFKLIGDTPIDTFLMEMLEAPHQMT

Nc1ccc(/C=C/c2ccc(N)cc2S(=O)(=O)O)c(S(=O)(=O)O)c1
inactive: activation [1] -0.496% [at 0.55 µM] | viability change, negative = cytotoxic [2] -6.12% [at 0.575 µM] | ratio activity, negative = inhibition [3] -1.73% [at 0.575 µM] | activity change, negative = inhibition [4] 3.76% [at 0.55 µM] | viability change, negative = cytotoxic [5] 14.9% [at 0.55 µM] | activation [6] 1.54% [at 0.55 µM] | activation [7] 1.93% [at 0.554 µM] | activity change, negative = inhibition [8] 0.787% [at 0.628 µM] | activity change, negative = cytotoxicity [9] 8.54% [at 0.55 µM] | activation [10] 0.561% [at 0.628 µM] | activity, negative = cytotoxic [11] 1.66% [at 0.628 µM] | activation [12] 0% [at 0.628 µM] | activity change, negative = cytotoxicity [13] 9.94% [at 0.628 µM] | activity, negative = cytotoxicity [14] -1.32% [at 0.349 µM] | activity change, negative = inhibition [15] 35.7% [at 0.35 µM] | viability change, negative = cytotoxic [16] 6.31% [at 0.29 µM] | activation [17] -7.74% [at 0.29 µM] | activation [18] 6.35% [at 0.29 µM]

CNCc1ccccc1
inactive: outcome [1] | outcome [2] | outcome [3] | outcome [4] | Potency [5] | outcome [19] | outcome [9] | outcome [20] | outcome [10] | outcome [11] | outcome [12] | outcome [13] | outcome [14] | outcome [15] | outcome [16] | outcome [17] | Potency [18]

CC(=O)OC(C)(C)Cc1ccccc1
inactive: outcome [1] | outcome [2] | outcome [3] | outcome [4] | Potency [5] | outcome [6] | outcome [19] | outcome [7] | outcome [8] | outcome [9] | outcome [20] | outcome [10] | outcome [11] | outcome [12] | outcome [13] | outcome [14] | outcome [15] | outcome [16] | outcome [17] | Potency [18]

CN(C)CCCNCCC#N
inactive: outcome [1] | outcome [2] | outcome [3] | Potency [5] | outcome [19] | outcome [7] | outcome [8] | outcome [9] | outcome [10] | outcome [11] | outcome [12] | outcome [13] | outcome [14] | outcome [15] | outcome [16] | outcome [17] | Potency [18]

SCCSCCS
inactive: outcome [1] | outcome [2] | outcome [3] | outcome [4] | Potency [5] | outcome [6] | outcome [19] | outcome [7] | outcome [9] | outcome [20] | outcome [10] | outcome [11] | outcome [12] | outcome [13] | outcome [14] | outcome [15] | outcome [16] | outcome [17] | Potency [18]

CO[Si](CCCCl)(OC)OC
inactive: outcome [1] | outcome [2] | outcome [3] | Potency [5] | outcome [19] | outcome [7] | outcome [8] | outcome [9] | outcome [20] | outcome [10] | outcome [11] | outcome [12] | outcome [13] | outcome [14] | outcome [15] | outcome [16] | outcome [17] | Potency [18]

Cc1ccccc1N1CCN(CCc2nnc3n2CCCC3)CC1
inactive: outcome [1] | outcome [2] | outcome [3] | outcome [4] | outcome [6] | outcome [19] | outcome [7] | outcome [8] | outcome [9] | outcome [10] | outcome [11] | outcome [12] | outcome [13] | outcome [14] | outcome [15] | outcome [16] | outcome [17] | Potency [18]
